In the supplement of paper PMC8387472:

Key:
Assay in all cases: fraction of edited reads among all mapped reads; higher = more Cas9 editing
Conditions in all cases: mESC; 2uM; 72 h treatment, harvest day 5
[1] = compound: CC(=O)O/N=C1\C(=O)N(Cc2cc(Cl)ccc2Cl)c2ccc(Cl)cc21
[2] = compound: CC(C)(C#N)c1ccc(N2C(=O)OCc3cnc4ccc(-c5cnc6ccccc6c5)cc4c32)cc1
[3] = compound: CCCCOc1c(C(=O)c2c(F)cc(C)cc2F)c[nH]c2nncc1-2
[4] = compound: CCN1CCN(CC(=O)Nc2ccc(-c3cccc4c(=O)cc(N5CCOCC5)oc34)c3sc4ccccc4c23)CC1
[5] = compound: CCc1c2c(nc3ccc(OC(=O)N4CCC(N5CCCCC5)CC4)cc13)-c1cc3c(c(=O)n1C2)COC(=O)[C@]3(O)CC [Irinotecan HCl Trihydrate]
[6] = compound: CCn1c(=O)c(-c2ccc(Cl)cc2Cl)cc2cnc(Nc3ccc(N4CCNCC4)c(F)c3)nc21
[7] = compound: CNc1ccc([N+](=O)[O-])c(Nc2ccc3[nH]ncc3c2)n1
[8] = compound: CO[C@H]1/C=C/O[C@@]2(C)Oc3c(C)c(O)c4c(O)c(c(/C=N/N5CCN(C6CCCC6)CC5)c(O)c4c3C2=O)NC(=O)/C(C)=C\C=C\[C@H](C)[C@H](O)[C@@H](C)[C@@H](O)[C@@H](C)[C@H](OC(C)=O)[C@@H]1C [Rifapentine]
[9] = compound: COc1ccccc1-c1cc(Nc2cccc(CS(N)(=O)=O)c2)ncn1
[10] = compound: C[C@@H]1CN(CC(=O)Nc2ccc3c(c2)Cc2cccc(-c4cc(=O)cc(N5CCOCC5)o4)c2S3)C[C@H](C)O1
[11] = compound: Cc1cc(C)nc(SCC(=O)Nc2ncc(Cc3cccc4ccccc34)s2)n1
[12] = compound: Cc1ccc(C(=O)NCCCCCC(=O)Nc2ccccc2N)cc1
[13] = compound: Cc1cccc(CC(=O)N2CCc3c2ccc(-c2cn(C)c4ncnc(N)c24)c3F)n1
[14] = compound: NC(=O)c1ccc2nc(-c3ccc(Oc4ccc(Cl)cc4)cc3)[nH]c2c1 [Chk 2 inhibitor II (BML-277)]
[15] = compound: Nc1cc(F)ccc1NC(=O)c1ccc(CNC(=O)/C=C/c2cccnc2)cc1 [Tucidinostat (Chidamide)]
[16] = compound: Nc1nc2[nH]cc(CCc3ccc(C(=O)N[C@@H](CCC(=O)O)C(=O)O)cc3)c2c(=O)[nH]1 [Pemetrexed]
[17] = compound: Nc1ncnc2c1c(-c1cnc3[nH]ccc3c1)nn2C1CCCC1
[18] = compound: O=C(c1cccc(Cl)c1F)N1CCN(Cc2cccc(Nc3nccs3)n2)CC1
[19] = compound: O=C1Cc2c([nH]c3ccc(Br)cc23)-c2ccccc2N1 [Kenpaullone]
[20] = compound: O=c1c(-c2ccc(O)cc2)coc2cc(O)cc(O)c12 [Genistein]

Target | fraction of edited reads among all mapped reads [1] | fraction of edited reads among all mapped reads [2] | fraction of edited reads among all mapped reads [3] | fraction of edited reads among all mapped reads [4] | fraction of edited reads among all mapped reads [5] | fraction of edited reads among all mapped reads [6] | fraction of edited reads among all mapped reads [7] | fraction of edited reads among all mapped reads [8] | fraction of edited reads among all mapped reads [9] | fraction of edited reads among all mapped reads [10] | fraction of edited reads among all mapped reads [11] | fraction of edited reads among all mapped reads [12] | fraction of edited reads among all mapped reads [13] | fraction of edited reads among all mapped reads [14] | fraction of edited reads among all mapped reads [15] | fraction of edited reads among all mapped reads [16] | fraction of edited reads among all mapped reads [17] | fraction of edited reads among all mapped reads [18] | fraction of edited reads among all mapped reads [19] | fraction of edited reads among all mapped reads [20]
47.0 (DMSO control at this site: 1-bp insertion 0.095, MH deletion 0.585, edited 0.118) GAGTGGTCCCGAGCCAGGAACTGTGTGTGTTGCAGGGGGGCAGTAACTCCCCAACTCCCTC | 0.124 | 0.13 | 0.135 | 0.0496 | 0.156 | 0.121 | 0.151 | 0.198 | 0.151 | 0.0862 | 0.199 | 0.123 | 0.171 | 0.143 | 0.0948 | 0.12 | 0.129 | 0.0848 | 0.244 | 0.148
30.0 (DMSO control at this site: 1-bp insertion 0.074, MH deletion 0.67, edited 0.142) GAGCTGGCATGAGTATTTGTGCCACATGGCTCCCACATGGCTCCACATGCAAGTTTGAAAC | 0.142 | 0.149 | 0.158 | 0.066 | 0.204 | 0.156 | 0.187 | 0.224 | 0.177 | 0.134 | 0.226 | 0.147 | 0.212 | 0.179 | 0.129 | 0.148 | 0.143 | 0.112 | 0.286 | 0.191
22.0 (DMSO control at this site: 1-bp insertion 0.573, MH deletion 0.229, edited 0.045) CTGATGGTTGAAGGATTTAGCCGGGGTCCTAGACGCCGGGGTCCTAGACGAAAGGGCCACG | 0.0447 | 0.0542 | 0.0455 | 0.0167 | 0.0664 | 0.0371 | 0.0513 | 0.0926 | 0.0709 | 0.0389 | 0.0884 | 0.0476 | 0.0695 | 0.0586 | 0.0454 | 0.056 |  | 0.0278 | 0.117 | 0.0556
45.0 (DMSO control at this site: 1-bp insertion 0.017, MH deletion 0.666, edited 0.101) TTACACAGCATGAACTGCTAGGTGATGATGTCAGATTCGGTTTTACTAACTTCTCCAAAAA | 0.115 | 0.112 | 0.119 | 0.0494 | 0.153 | 0.113 | 0.133 | 0.203 | 0.144 | 0.0499 | 0.195 | 0.111 | 0.151 | 0.127 | 0.0928 | 0.0998 | 0.0941 | 0.069 | 0.233 | 0.139
23.0 AGAACAAAGCGCTCATATAACGATATGGGGGGTTATGGGGGGTTGAATTGCTTCAGCACGA |  |  |  |  |  |  | 0.981 |  |  |  |  |  |  |  |  |  |  | 0.94 |  | 
8.0 GCATGCGTGTTTTGGGACAATGTAGTATACATTTGGGAGGCTCTCAGCTTTTCCCAATAAA | 0.0233 | 0.0207 | 0.0186 |  |  |  |  |  |  |  | 0.021 |  |  |  | 0.0159 | 0.0154 | 0.0205 |  | 0.0456 | 
28.0 (DMSO control at this site: 1-bp insertion 0.035, MH deletion 0.77, edited 0.142) TGGTTCTTCCTTTGTAGAGAGTGTTCATCTGGGAATCTGGGACTTGGATGAGACAATCATT | 0.171 | 0.174 | 0.171 | 0.0787 | 0.217 | 0.16 | 0.181 | 0.291 | 0.196 | 0.0747 | 0.267 | 0.152 | 0.212 | 0.19 | 0.126 | 0.14 | 0.153 | 0.11 | 0.297 | 0.198
3.0 (DMSO control at this site: 1-bp insertion 0.109, MH deletion 0.149, edited 0.09) TGCTAGCGCCCCCACAAAGCGGACCAGCCAGCACTATAGGGAATAAGGCCAACTTGCACCC | 0.101 | 0.0887 | 0.115 | 0.0444 | 0.124 | 0.099 | 0.103 | 0.178 | 0.123 | 0.0619 | 0.162 | 0.0928 | 0.145 | 0.126 | 0.0815 | 0.12 | 0.0841 | 0.0816 | 0.193 | 0.13
29.0 (DMSO control at this site: 1-bp insertion 0.084, MH deletion 0.745, edited 0.133) TTGATGAACTTCCTCTTCTTCTCATGTCTCCGGTCTCCGGTAGGCCACGTGCATGGCCACT | 0.166 | 0.157 | 0.153 | 0.073 | 0.196 | 0.142 | 0.167 | 0.256 | 0.172 | 0.0736 | 0.239 | 0.147 | 0.189 | 0.165 | 0.129 | 0.13 | 0.144 | 0.0932 | 0.261 | 0.18
35.0 (DMSO control at this site: 1-bp insertion 0.01, MH deletion 0.72, edited 0.098) CCACTTTTAGAGAGGGTGAAAATCATCAGTTATCATCAGGGCAACAAATTGCTTTCTCCTA |  | 0.143 |  | 0.0527 | 0.166 | 0.111 | 0.148 | 0.208 | 0.151 | 0.0395 | 0.179 | 0.117 | 0.147 | 0.122 | 0.0981 | 0.104 | 0.108 | 0.0696 | 0.209 | 0.151
